From the supplement of paper PMC10849652
About 8,800 targets were measured; listed, in parts, are those with a hit and a random draw of the rest. About 0.5% of all pairs of compound and target were hits.

Legend:
Experiment in all cases: log2 fold change, soluble protein after heating vs DMSO (PISA); higher = thermal stabilisation; K562 lysate, 10 uM; active = over 0.2 and 3.5 SD of the protein, either way, in both replicates (recomputed)
ibrutinib = compound: C=CC(=O)N1CCC[C@@H](n2nc(-c3ccc(Oc4ccccc4)cc3)c3c(N)ncnc32)C1 [ibrutinib]
Summary of the method: (§1)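 K562 pellets were dounce-homogenised in PBS pH 7.4 containing 1 mM MgCl2, and the crude extract, at 1 mg/mL protein, was exposed to 10 μM compound for 30 min. Aliquots were heated for 3 min across 48°C-58°C, pooled, brought to 0.5% NP-40 at 4°C and spun at 21,000xg for 90 min, with the supernatant taken as soluble protein. TMTpro 16plex LC-MS/MS with equalised channel sums quantified that protein. Values are log-two fold changes in thermal stability relative to solvent controls, taken from duplicates.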

[1] = compound: CC(=O)c1cnc2ccc(-c3cc(Cl)c(O)c(Cl)c3)nc2c1N[C@H]1CC[C@H](CN(C)C)CC1
Summary of the method: as §1

ralimetinib = compound: CC(C)(C)Cn1c(N)nc2ccc(-c3[nH]c(C(C)(C)C)nc3-c3ccc(F)cc3)nc21 [ralimetinib]
Summary of the method: as §1

[2] = compound: CC(C)(O)CC(=O)NCCn1ccc2ncnc(Nc3ccc(Oc4cccc(C(F)(F)F)c4)c(Cl)c3)c21
Summary of the method: as §1

[3] = compound: CC(C)C1=C2N=C(C=C(N2N=C1)NCC3=CC=CC=C3)NCCCCCCN
Summary of the method: as §1

[4] = compound: CC1=C(C(CC(=O)N1)C2=CC=C(C=C2)C(F)(F)F)C(=O)NC3=C(C=C4C(=C3)C=NN4)F
Summary of the method: as §1

[5] = compound: CC1=C(C2=C(C=C1)C(=O)C3=CC=CC=C3N2CCCN)C
Summary of the method: as §1

[6] = compound: CC1=C(C=C(C=C1)NC(=O)C2=CC(=CC=C2)C(C)(C)C#N)NC3=CC4=C(C=C3)N=CN(C4=O)C
Summary of the method: as §1

[7] = compound: CC1=C(C=C(C=C1)NC(=O)C2=CC(=CC=C2)N(C)C)NC(=O)C3=CC=C(C=C3)O
Summary of the method: as §1

[8] = compound: CC1=CC=C(C=C1)SC2=C3C=C(SC3=CN=C2)C(=O)N
Summary of the method: as §1

vemurafenib = compound: CCCS(=O)(=O)Nc1ccc(F)c(C(=O)c2c[nH]c3ncc(-c4ccc(Cl)cc4)cc23)c1F [vemurafenib]
Summary of the method: as §1

[9] = compound: CCCS(=O)(=O)Nc1ccc(F)c(C(=O)c2c[nH]c3ncc(Cl)cc23)c1F
Summary of the method: as §1

barasertib = compound: CCN(CCCOc1ccc2c(Nc3cc(CC(=O)Nc4cccc(F)c4)[nH]n3)ncnc2c1)CCOP(=O)(O)O [barasertib]
Summary of the method: as §1

[10] = compound: CC[C@@H]1C(=O)N(C)c2cnc(Nc3ccc(C(=O)NC4CCN(C)CC4)cc3OC)nc2N1C1CCCC1
Summary of the method: as §1

volasertib = compound: CC[C@@H]1C(=O)N(C)c2cnc(Nc3ccc(C(=O)N[C@H]4CC[C@H](N5CCN(CC6CC6)CC5)CC4)cc3OC)nc2N1C(C)C [volasertib]
Summary of the method: as §1

[11] = compound: CCn1c(C(=O)N(C2CC2)C2CC2)cc2c3c(ncn3C)c(Nc3cc(C)n(C)n3)nc21
Summary of the method: as §1

[12] = compound: CCn1cc(-c2ccnc3[nH]c(-c4cccc(CN(C)C)c4)cc23)c(-c2ccc(NC(=O)N(C)C)cc2)n1
Summary of the method: as §1

[13] = compound: CN1CCC(CNc2ccc3ncc(-c4cccc(OC(F)(F)F)c4)n3n2)CC1
Summary of the method: as §1

saracatinib = compound: CN1CCN(CCOc2cc(OC3CCOCC3)c3c(Nc4c(Cl)ccc5c4OCO5)ncnc3c2)CC1 [saracatinib]
Summary of the method: as §1

sotrastaurin = compound: CN1CCN(c2nc(C3=C(c4c[nH]c5ccccc45)C(=O)NC3=O)c3ccccc3n2)CC1 [sotrastaurin]
Summary of the method: as §1

Measured: log2 fold change

MLXIP (UniProt Q9HAP2)
inactive: ibrutinib 0.045 | [1] 0.007 | ralimetinib -0.006 | [2] -0.035 | [3] 0.028 | [4] -0.033 | [5] -0.015 | [6] -0.015 | [7] -0.011 | [8] -0.015 | vemurafenib 0.004 | [9] 0.013 | barasertib 0.019 | [10] -0.032 | volasertib -0.041 | [11] 0.028 | [12] -0.045 | [13] 0.093 | saracatinib 0 | sotrastaurin 0.008

LAMP1 (UniProt P11279)
active: [12] -0.508
inactive: ibrutinib 0.034 | [1] -0.031 | ralimetinib -0.003 | [2] -0.11 | [3] 0.008 | [4] 0.01 | [5] 0.003 | [6] 0.022 | [7] -0.04 | [8] -0.032 | vemurafenib -0.009 | [9] 0.02 | barasertib 0.001 | [10] 0.059 | volasertib 0.056 | [11] -0.097 | [13] 0.24 | saracatinib 0.018 | sotrastaurin 0.022

LAGE3 (UniProt Q14657)
UniProt Q14657, sequence (Q14657 whole entry, looked up): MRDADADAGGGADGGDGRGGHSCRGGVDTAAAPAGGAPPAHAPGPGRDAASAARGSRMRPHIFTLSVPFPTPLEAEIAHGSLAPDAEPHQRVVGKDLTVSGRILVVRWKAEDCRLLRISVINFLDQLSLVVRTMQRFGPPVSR
inactive: ibrutinib 0.047 | [1] 0.002 | ralimetinib 0.012 | [2] 0 | [3] -0.004 | [4] -0.147 | [5] -0.098 | [6] -0.002 | [7] 0.031 | [8] 0.046 | vemurafenib 0.016 | [9] 0.004 | barasertib 0.128 | [10] -0.032 | volasertib 0.005 | [11] 0.058 | [12] -0.024 | [13] -0.003 | saracatinib 0.019 | sotrastaurin -0.024

MED13L (UniProt Q71F56)
UniProt Q71F56, sequence (Q71F56 whole entry, looked up): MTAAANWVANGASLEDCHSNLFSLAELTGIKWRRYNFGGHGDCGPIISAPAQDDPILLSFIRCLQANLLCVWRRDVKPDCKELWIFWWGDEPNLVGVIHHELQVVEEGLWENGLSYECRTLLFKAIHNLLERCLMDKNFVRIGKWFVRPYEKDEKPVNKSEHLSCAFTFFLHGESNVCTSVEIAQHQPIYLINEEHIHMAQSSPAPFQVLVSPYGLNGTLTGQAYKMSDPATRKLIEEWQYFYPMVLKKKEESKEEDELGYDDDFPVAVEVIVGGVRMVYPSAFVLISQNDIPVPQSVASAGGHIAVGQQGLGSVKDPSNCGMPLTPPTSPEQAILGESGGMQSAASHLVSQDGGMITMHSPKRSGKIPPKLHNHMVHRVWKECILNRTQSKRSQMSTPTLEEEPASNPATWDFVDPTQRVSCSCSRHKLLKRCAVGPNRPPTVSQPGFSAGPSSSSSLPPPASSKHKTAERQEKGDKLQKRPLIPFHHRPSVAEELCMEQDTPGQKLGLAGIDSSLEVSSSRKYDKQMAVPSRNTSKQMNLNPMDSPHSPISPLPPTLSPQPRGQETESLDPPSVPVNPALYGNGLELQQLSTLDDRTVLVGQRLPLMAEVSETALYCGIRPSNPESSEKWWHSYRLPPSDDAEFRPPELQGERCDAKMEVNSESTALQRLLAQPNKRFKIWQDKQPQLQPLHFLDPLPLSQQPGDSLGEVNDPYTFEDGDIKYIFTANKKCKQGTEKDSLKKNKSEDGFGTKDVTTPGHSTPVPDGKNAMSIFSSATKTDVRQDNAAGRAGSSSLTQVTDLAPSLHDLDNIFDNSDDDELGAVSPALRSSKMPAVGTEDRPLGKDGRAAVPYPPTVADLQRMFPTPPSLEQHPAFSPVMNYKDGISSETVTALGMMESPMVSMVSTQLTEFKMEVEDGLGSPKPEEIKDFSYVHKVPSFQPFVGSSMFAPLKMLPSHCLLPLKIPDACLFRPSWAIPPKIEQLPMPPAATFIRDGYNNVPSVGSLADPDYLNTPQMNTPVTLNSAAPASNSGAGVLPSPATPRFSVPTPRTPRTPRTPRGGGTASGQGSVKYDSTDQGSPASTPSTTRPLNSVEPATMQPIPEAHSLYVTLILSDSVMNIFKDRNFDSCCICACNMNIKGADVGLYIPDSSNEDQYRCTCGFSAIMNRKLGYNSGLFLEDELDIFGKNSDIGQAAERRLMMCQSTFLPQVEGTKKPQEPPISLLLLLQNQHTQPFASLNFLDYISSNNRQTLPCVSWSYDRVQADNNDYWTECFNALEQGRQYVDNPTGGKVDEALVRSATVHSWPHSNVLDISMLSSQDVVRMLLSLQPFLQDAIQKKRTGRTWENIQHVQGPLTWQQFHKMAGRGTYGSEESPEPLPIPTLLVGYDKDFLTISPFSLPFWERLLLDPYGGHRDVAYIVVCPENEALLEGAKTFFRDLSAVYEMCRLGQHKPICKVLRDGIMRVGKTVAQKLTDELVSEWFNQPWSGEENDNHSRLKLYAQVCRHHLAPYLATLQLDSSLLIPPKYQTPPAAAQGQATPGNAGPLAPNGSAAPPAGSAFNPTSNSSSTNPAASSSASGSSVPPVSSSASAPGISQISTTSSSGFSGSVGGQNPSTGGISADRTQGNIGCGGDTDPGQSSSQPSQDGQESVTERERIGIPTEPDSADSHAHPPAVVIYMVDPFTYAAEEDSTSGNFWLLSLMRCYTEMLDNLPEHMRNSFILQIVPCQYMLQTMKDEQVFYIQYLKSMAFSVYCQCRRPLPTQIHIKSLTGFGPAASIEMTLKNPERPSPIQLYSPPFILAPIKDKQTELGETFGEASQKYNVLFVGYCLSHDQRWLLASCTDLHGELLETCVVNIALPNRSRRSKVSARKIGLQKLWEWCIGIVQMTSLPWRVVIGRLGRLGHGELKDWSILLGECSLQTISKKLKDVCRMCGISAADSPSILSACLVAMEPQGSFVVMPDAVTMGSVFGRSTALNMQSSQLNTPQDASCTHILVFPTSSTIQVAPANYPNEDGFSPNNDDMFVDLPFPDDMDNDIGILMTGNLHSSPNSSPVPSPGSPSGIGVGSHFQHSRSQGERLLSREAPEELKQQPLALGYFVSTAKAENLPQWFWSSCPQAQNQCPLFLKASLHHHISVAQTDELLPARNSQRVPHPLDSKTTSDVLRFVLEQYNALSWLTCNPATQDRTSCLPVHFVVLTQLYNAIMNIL
inactive: ibrutinib 0.047 | [1] -0.036 | ralimetinib 0.014 | [2] -0.016 | [3] 0.005 | [4] -0.027 | [5] -0.036 | [6] 0.007 | [7] 0.015 | [8] -0.035 | vemurafenib -0.043 | [9] -0.012 | barasertib 0.028 | [10] 0.01 | volasertib -0.058 | [11] 0.038 | [12] -0.023 | [13] 0.064 | saracatinib -0.037 | sotrastaurin -0.018

MGAT5 (UniProt Q09328)
inactive: ibrutinib 0.038 | [1] 0.014 | ralimetinib 0.001 | [2] 0.039 | [3] -0.045 | [4] -0.084 | [5] 0.005 | [6] -0.002 | [7] -0.004 | [8] 0.014 | vemurafenib -0.254 | [9] -0.07 | barasertib 0.062 | [10] -0.08 | volasertib -0.065 | [11] 0.021 | [12] 0.094 | [13] -0.138 | saracatinib -0.036 | sotrastaurin 0.002

MAP2K7 isoform 4 (UniProt O14733)
UniProt O14733, sequence (O14733 whole entry, looked up): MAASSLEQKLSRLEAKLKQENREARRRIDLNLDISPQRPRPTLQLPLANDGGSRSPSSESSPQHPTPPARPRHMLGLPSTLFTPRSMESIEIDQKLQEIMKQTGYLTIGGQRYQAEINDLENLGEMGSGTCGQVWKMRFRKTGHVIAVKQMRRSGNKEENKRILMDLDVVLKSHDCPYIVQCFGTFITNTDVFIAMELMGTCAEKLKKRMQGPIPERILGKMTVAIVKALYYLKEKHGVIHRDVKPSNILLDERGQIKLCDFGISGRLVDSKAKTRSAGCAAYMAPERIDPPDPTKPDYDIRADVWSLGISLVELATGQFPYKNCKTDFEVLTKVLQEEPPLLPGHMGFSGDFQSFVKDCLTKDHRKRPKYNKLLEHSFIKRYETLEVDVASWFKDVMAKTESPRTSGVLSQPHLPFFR
inactive: [1] 0.288 | ralimetinib 0.028 | [2] 0.028 | [3] -0.071 | [4] -0.029 | [5] 0.011 | [6] -0.004 | [7] -0.002 | [8] 0.018 | vemurafenib 0.073 | [9] 0.087 | barasertib -0.02 | [10] 0.016 | volasertib -0.04 | [11] 0.042 | [12] 0.004 | [13] -0.02 | saracatinib 0.032 | sotrastaurin 0.02
active: ibrutinib 1.44

MAP11 (UniProt Q8WVR3)
inactive: ibrutinib 0.064 | [1] 0.072 | ralimetinib 0.037 | [2] -0.008 | [3] -0.005 | [4] 0.105 | [5] -0.063 | [6] 0.014 | [7] -0.031 | [8] 0.078 | vemurafenib -0.032 | [9] 0.044 | barasertib 0.07 | [10] 0.129 | volasertib -0.079 | [11] 0.086 | [12] 0.049 | [13] 0.06 | saracatinib 0.033 | sotrastaurin -0.039

LARS (UniProt Q9P2J5)
UniProt Q9P2J5, sequence (Q9P2J5 whole entry, looked up): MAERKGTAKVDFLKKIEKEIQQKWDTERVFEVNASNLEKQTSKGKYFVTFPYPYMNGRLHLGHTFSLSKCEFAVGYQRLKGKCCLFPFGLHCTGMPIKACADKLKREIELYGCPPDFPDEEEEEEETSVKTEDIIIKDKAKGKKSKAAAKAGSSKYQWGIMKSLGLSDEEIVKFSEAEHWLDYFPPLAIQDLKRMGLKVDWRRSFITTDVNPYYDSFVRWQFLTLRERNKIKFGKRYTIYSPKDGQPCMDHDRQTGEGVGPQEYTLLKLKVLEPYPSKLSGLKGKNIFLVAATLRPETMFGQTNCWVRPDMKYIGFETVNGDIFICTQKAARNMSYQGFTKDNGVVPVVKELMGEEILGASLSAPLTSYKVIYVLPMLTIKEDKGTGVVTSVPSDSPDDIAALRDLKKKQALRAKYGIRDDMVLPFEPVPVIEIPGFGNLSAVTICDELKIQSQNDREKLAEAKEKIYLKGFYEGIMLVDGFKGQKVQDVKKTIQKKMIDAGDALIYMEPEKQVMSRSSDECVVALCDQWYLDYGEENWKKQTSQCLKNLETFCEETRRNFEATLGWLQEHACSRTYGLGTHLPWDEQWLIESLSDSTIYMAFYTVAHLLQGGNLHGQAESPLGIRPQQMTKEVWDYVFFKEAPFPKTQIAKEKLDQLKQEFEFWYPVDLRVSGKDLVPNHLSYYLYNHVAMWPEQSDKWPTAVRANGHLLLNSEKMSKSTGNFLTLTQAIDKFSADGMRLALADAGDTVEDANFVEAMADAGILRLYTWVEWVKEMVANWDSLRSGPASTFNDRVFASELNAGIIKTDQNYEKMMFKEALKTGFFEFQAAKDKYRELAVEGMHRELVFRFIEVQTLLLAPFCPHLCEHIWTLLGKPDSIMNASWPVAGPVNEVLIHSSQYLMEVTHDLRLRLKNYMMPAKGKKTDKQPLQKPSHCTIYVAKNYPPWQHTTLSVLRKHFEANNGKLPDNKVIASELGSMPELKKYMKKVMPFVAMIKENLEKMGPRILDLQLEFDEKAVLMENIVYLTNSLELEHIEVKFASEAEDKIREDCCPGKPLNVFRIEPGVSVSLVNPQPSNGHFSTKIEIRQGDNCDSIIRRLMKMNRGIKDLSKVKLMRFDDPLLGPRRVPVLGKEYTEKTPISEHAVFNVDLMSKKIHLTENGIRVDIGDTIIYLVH
inactive: ibrutinib -0.021 | [1] -0.003 | ralimetinib 0.023 | [2] 0.048 | [3] 0.021 | [4] -0.001 | [5] -0.017 | [6] -0.041 | [7] 0.029 | [8] 0.022 | vemurafenib -0.005 | [9] 0.006 | barasertib 0.006 | [10] -0.069 | volasertib -0.063 | [11] 0.045 | [12] 0.008 | [13] -0.058 | saracatinib -0.023 | sotrastaurin -0.002

MOSPD2 (UniProt Q8NHP6)
UniProt Q8NHP6, sequence (Q8NHP6 whole entry, looked up): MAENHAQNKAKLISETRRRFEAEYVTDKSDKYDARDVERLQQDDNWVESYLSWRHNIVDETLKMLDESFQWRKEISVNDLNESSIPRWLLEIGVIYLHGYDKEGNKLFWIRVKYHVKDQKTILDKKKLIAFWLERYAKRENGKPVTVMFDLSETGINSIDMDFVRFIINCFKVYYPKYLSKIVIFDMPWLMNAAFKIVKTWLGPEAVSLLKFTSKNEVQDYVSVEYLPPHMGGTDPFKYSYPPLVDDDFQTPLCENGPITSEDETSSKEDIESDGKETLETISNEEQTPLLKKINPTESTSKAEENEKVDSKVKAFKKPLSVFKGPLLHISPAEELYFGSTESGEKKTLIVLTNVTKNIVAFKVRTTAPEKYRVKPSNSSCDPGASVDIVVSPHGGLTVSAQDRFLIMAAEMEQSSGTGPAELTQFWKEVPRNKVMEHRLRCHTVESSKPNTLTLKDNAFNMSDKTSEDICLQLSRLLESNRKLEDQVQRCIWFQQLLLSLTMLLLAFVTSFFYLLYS
inactive: ibrutinib -0.023 | [1] 0.019 | ralimetinib 0.023 | [2] 0.067 | [3] 0.028 | [4] -0.049 | [5] 0.009 | [6] -0.037 | [7] -0.012 | [8] 0.017 | vemurafenib 0.003 | [9] 0.008 | barasertib -0.007 | [10] 0.158 | volasertib -0.014 | [11] 0.039 | [12] -0.054 | [13] 0.004 | saracatinib 0.043 | sotrastaurin 0.076

MRPL30 isoform 2 (UniProt Q8TCC3)
active: [12] 0.563 | [13] -0.434
inactive: ibrutinib 0.01 | [1] 0.043 | ralimetinib 0.04 | [2] -0.084 | [3] 0 | [4] 0 | [5] -0.037 | [6] 0.02 | [7] -0.006 | [8] 0.087 | [9] 0.002 | barasertib 0.002 | [10] -0.068 | volasertib -0.013 | [11] -0.027 | saracatinib 0.01 | sotrastaurin 0.016

KIF22 (UniProt Q14807)
inactive: ibrutinib 0.012 | [1] -0.02 | ralimetinib 0.006 | [2] -0.27 | [3] 0.028 | [4] 0.016 | [5] -0.142 | [6] 0.143 | [7] -0.027 | [8] -0.117 | vemurafenib -0.043 | [9] -0.049 | barasertib 0.009 | [10] 0.088 | volasertib 0.075 | [11] -0.189 | [12] -0.157 | [13] 0.308 | saracatinib 0.036 | sotrastaurin -0.084

LYRM4 (UniProt Q9HD34)
UniProt Q9HD34, sequence (Q9HD34 whole entry, looked up): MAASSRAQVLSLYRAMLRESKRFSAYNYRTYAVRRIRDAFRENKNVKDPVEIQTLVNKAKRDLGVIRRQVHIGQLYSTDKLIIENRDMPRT
active: [12] 0.715
inactive: ibrutinib 0.015 | [1] 0.034 | ralimetinib -0.036 | [2] -0.042 | [3] 0.017 | [4] 0.017 | [5] -0.027 | [6] 0.109 | [7] -0.034 | [8] -0.009 | vemurafenib 0.026 | [9] 0.015 | barasertib -0.04 | [10] -0.051 | volasertib 0.021 | [11] 0.03 | [13] -0.035 | saracatinib 0.007 | sotrastaurin -0.05

MINDY1 isoform 3 (UniProt Q8N5J2)
UniProt Q8N5J2, sequence (Q8N5J2 whole entry, looked up): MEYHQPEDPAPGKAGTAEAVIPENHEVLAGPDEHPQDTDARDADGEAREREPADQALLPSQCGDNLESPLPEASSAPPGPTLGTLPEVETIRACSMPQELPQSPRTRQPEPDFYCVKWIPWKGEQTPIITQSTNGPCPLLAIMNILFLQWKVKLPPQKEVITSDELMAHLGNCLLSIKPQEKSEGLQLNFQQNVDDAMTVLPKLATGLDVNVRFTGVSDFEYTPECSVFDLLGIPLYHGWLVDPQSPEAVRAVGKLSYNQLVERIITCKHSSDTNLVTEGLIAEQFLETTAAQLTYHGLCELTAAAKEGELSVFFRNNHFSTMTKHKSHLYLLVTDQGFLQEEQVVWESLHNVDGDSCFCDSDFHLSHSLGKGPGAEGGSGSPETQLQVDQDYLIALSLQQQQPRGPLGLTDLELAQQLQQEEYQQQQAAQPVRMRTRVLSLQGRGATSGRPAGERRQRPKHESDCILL
inactive: ibrutinib 0.199 | [1] 0 | ralimetinib 0.001 | [2] -0.121 | [3] -0.022 | [4] -0.179 | [5] -0.161 | [6] -0.034 | [7] 0.015 | [8] 0.065 | vemurafenib -0.049 | [9] -0.26 | barasertib -0.201 | [10] 0.059 | volasertib -0.041 | [11] -0.106 | saracatinib 0.076 | sotrastaurin 0.074

LIG4 (UniProt P49917)
inactive: ibrutinib 0.056 | [1] 0.174 | ralimetinib -0.001 | [2] -0.023 | [3] 0.013 | [4] -0.016 | [5] -0.021 | [6] 0.004 | [7] 0.015 | [8] 0.109 | vemurafenib 0.041 | [9] -0.034 | barasertib -0.04 | [10] -0.087 | volasertib -0.182 | [11] -0.027 | [12] -0.105 | [13] 0.018 | saracatinib 0.027 | sotrastaurin 0.048

LPCAT1 (UniProt Q8NF37)
active: [12] -0.39
inactive: ibrutinib 0.175 | [1] -0.021 | ralimetinib 0 | [2] -0.142 | [3] -0.036 | [4] 0.066 | [5] -0.011 | [6] 0.003 | [7] -0.016 | [8] -0.019 | vemurafenib -0.009 | [9] 0.07 | barasertib 0.012 | [10] 0.037 | volasertib 0.097 | [11] -0.072 | [13] 0.099 | saracatinib 0.079 | sotrastaurin 0.032

MAP4K5 (UniProt Q9Y4K4)
inactive: ibrutinib 0.029 | [1] 0.108 | ralimetinib 0.039 | [2] 0.002 | [3] 0.098 | [4] -0.003 | [5] 0.009 | [6] 0 | [7] 0.021 | [8] 0.025 | vemurafenib 0.185 | [9] -0.011 | barasertib 0.23 | volasertib -0.069 | [11] 0.014 | [12] 0 | [13] -0.007 | saracatinib 0.01
